# Measurements from PubChem BioAssay (Tox21).
# Several values for one entry are separate records, joined by “and”; a condition that tells them apart may be missing. Equal entries are not always repeated. Records with an inconclusive call do not appear. Unmarked numbers belong to inactive results. Activity calls are given as the source filed them. Calls follow the shape of the dose curve; as a rule, active = well fitted cell-killing curve with a large enough effect in the repeat runs; inconclusive = weak or mixed curves, or effect the other way; inactive = flat fitted curve, though single readings scatter.
# Experiment: qHTS RealTime-Glo MT Cell Viability Assay in HEK293 cells - 24 hour (AID 1224886); also: nearly all actives have a fitted effect of over 50% in size; as to activity change, negative = cytotoxicity: top concentration of the series differs between compounds
# Settings: RealTime-Glo luminescence; series mostly up to 76.8 µM; activity change, negative = cytotoxicity: at the top concentration
# How it was run: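 Viability tracked continuously by luminescence as live cells reduce a prosubstrate for NanoLuc; HEK293 cells preincubated 5 h, compound-treated at 37 C, and read at 0, 8, 16, 24, 32 and 40 h.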
# % is scaled to controls: 0 for no effect and ±100 for the full control effect; potency is read from the fitted curve at half-maximal effect.
Compound,Potency,"activity change, negative = cytotoxicity"
CCN(CC)c1ccc2c(C)cc(=O)oc2c1,34.9 µM (active),–
CCCN[C@H]1CCc2nc(N)sc2C1,–,-2.63% [at 35.3 µM]
CC(C)(C)c1ccccc1,–,-0.909%
NC12CC3CC(CC(C3)C1)C2,–,-3.08% [at 35.3 µM]
NC(N)=NC(=O)Cc1c(Cl)cccc1Cl,–,-17.5% [at 35.3 µM]
CC(C)(C)NC(=O)[C@@H]1CN(Cc2cccnc2)CCN1C[C@@H](O)C[C@@H](Cc1ccccc1)C(=O)N[C@H]1c2ccccc2C[C@H]1O,inactive,–
CCCCCCCCCCCCCC[P+](CCCC)(CCCC)CCCC,387 nM (active) and 616 nM (active),–
CCCNC(C)C(=O)Nc1ccccc1C (configuration not stated),–,-8.95% [at 35.3 µM]
CCOc1ccccc1C(N)=O,inactive,–
CC(=O)CC(C)=O,–,-4.83%
O=c1n(CC2CO2)c(=O)n(CC2CO2)c(=O)n1CC1CO1 (configuration not stated),inactive,–
NNCCc1ccccc1,inactive,–
CC1COC(=O)O1 (configuration not stated),inactive,–
CC1=CC(=O)c2ccccc2C1=O,15.5 µM (active),–
O=Nc1ccc(Nc2ccccc2)cc1,6.96 µM (active) and 9.77 µM (active),–
Oc1ccc(Cl)cc1Cc1cc(Cl)ccc1O,22.3 µM (active) and 43.6 µM (active),–
CCCCOCCOC(=O)c1ccccc1C(=O)OCCOCCCC,–,-24.1%
CCn1cc(C(=O)O)c(=O)c2cc(F)c(N3CCNC(C)C3)c(F)c21 (configuration not stated),–,17.4% [at 35.3 µM]
O=C(O)CP(=O)(O)O,–,-5.16% [at 35.3 µM]

Compound,Potency,"activity change, negative = cytotoxicity"
CCN(CC)C(=O)Nc1ccc(OCC(O)CNC(C)(C)C)c(C(C)=O)c1 (configuration not stated),–,3.53% [at 35.3 µM]
CCOc1ccc2c(c1)C(C)=CC(C)(C)N2,inactive,–
COc1ccc(Cc2cnc(N)nc2N)cc1OC,–,-0.598% [at 35.3 µM]
Cc1occc(=O)c1OC(=O)C(C)C,–,3.2%
CC(=O)C1=C(C)[C@@H]2C[C@@]3(C1)[C@H](C)CC[C@H]3C2(C)C,inactive,–
O=C(O)c1cccc(C(=O)O)c1,inactive,–
c1ccc2cc3c(ccc4ccccc43)cc2c1,inactive,–
CC[C@@H](N)CO,–,-7.93%
Cc1scc2c1N(C(=O)CN1CCN(C)CC1)c1ccccc1NC2=O,–,4.24% [at 35.3 µM]
CC(N)=O,–,12.5% [at 200 µM]
O=C1OC2(c3ccc(O)cc3Oc3cc(O)ccc32)c2ccccc21,inactive,–
c1ccc2n[nH]nc2c1,inactive,–
Oc1c(Cl)cc(Cl)c(Cl)c1Cc1c(O)c(Cl)cc(Cl)c1Cl,3.88 µM (active),–
c1ccc2c(c1)CCCC2C1=NCCN1 (configuration not stated),–,4.43% [at 35.3 µM]
CN1C(=O)c2ccc([N+](=O)[O-])cc2C1=O,–,0.0866%
Cc1cc(Cc2cc(C)cc(C(C)(C)C)c2O)c(O)c(C(C)(C)C)c1,12.4 µM (active) and 15.5 µM (active),–
CCN(CC)CCOc1ccc(/C(=C(\Cl)c2ccccc2)c2ccccc2)cc1,12.6 µM (active) and 21.3 µM (active),–
NCCO,inactive,–
